Laboratory results published in PubChem BioAssay (NCI).
About 83,000 compounds went through this panel and 20% of them were active in at least one assay; those are over-represented in the sample as a whole.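 Single-dose data. Exposure time 48 hours. Values below 10 considered active.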 Calls of active or inactive are those of the source.

Key:
Assay in all cases: NCI-60 one-dose screen, 48 h (100 = growth as untreated, 0 = no growth, -100 = all killed)
Conditions in all cases: 10 µM unless noted
SR leukemia = system: SR leukemia
OVCAR-8 ovarian = system: OVCAR-8 ovarian
OVCAR-5 ovarian = system: OVCAR-5 ovarian
OVCAR-4 ovarian = system: OVCAR-4 ovarian
SK-OV-3 ovarian = system: SK-OV-3 ovarian
IGROV1 ovarian = system: IGROV1 ovarian
OVCAR-3 ovarian = system: OVCAR-3 ovarian
HS 578T breast = system: HS 578T breast
NCI/ADR-RES ovarian = system: NCI/ADR-RES ovarian
BT-549 breast = system: BT-549 breast
MDA-MB-435 melanoma = system: MDA-MB-435 melanoma
SW-620 colon = system: SW-620 colon
MCF7 breast = system: MCF7 breast
HCT-116 colon = system: HCT-116 colon
HCC-2998 colon = system: HCC-2998 colon
KM12 colon = system: KM12 colon
T-47D breast = system: T-47D breast
RPMI-8226 leukemia = system: RPMI-8226 leukemia

Measured: growth

COC(=O)c1ccc2[nH]c(O)c(C(=Nc3ccc(N(C)C(=O)CN4CCN(C)CC4)cc3)c3ccc4c(c3)OCO4)c2c1
active: SR leukemia 0.377% | SK-OV-3 ovarian -8.57% | IGROV1 ovarian 4.12% | BT-549 breast 3.64% | SW-620 colon 0.696% | HCT-116 colon 0.577% | KM12 colon 4.89%
inactive: OVCAR-8 ovarian 20.3% | OVCAR-5 ovarian 35.8% | OVCAR-4 ovarian 28.1% | OVCAR-3 ovarian 10.9% | HS 578T breast 10.5% | NCI/ADR-RES ovarian 104% | MDA-MB-435 melanoma 21.2% | MCF7 breast 11.1% | HCC-2998 colon 16%

O=C(Nc1ccc(-n2cc(-c3ccncc3)c(-c3ccc(Cl)c(O)c3)n2)cc1)Nc1ccc(Cl)c(C(F)(F)F)c1
inactive: OVCAR-5 ovarian 30.1% | OVCAR-4 ovarian 16.1% | SW-620 colon 11%
active: SR leukemia -10.6% | OVCAR-8 ovarian 1.06% | SK-OV-3 ovarian 3.02% | IGROV1 ovarian -0.0868% | OVCAR-3 ovarian 2.48% | HS 578T breast -38.6% | NCI/ADR-RES ovarian 6.63% | T-47D breast 4.31% | MCF7 breast -0.973% | HCT-116 colon -15.8% | HCC-2998 colon 0.686% | KM12 colon 1.21%

COc1cc(-c2nn(-c3ccc(NC(=O)Nc4ccc(Cl)c(C(F)(F)F)c4)cc3)cc2-c2ccncc2)ccc1Cl
active: SR leukemia -1.8% | OVCAR-8 ovarian 8.56% | NCI/ADR-RES ovarian -1.19% | MDA-MB-435 melanoma 4% | MCF7 breast 8.22% | HCT-116 colon 2.34% | HCC-2998 colon -2.15% | KM12 colon 6.77%
inactive: OVCAR-5 ovarian 25% | OVCAR-4 ovarian 23.1% | SK-OV-3 ovarian 10.7% | IGROV1 ovarian 25.9% | OVCAR-3 ovarian 10.9% | T-47D breast 15.1% | SW-620 colon 13.4%

OC(c1ccccc1)(c1ccccc1)C(F)(F)F
inactive: SR leukemia 85.3% | OVCAR-8 ovarian 112% | OVCAR-5 ovarian 93.9% | OVCAR-4 ovarian 122% | SK-OV-3 ovarian 103% | IGROV1 ovarian 115% | NCI/ADR-RES ovarian 106% | T-47D breast 92.1% | MDA-MB-435 melanoma 103% | MCF7 breast 104% | HCT-116 colon 107% | KM12 colon 92.3%

N#Cc1c2ncccc2c2nnc3cc(Cl)c(Cl)cc3n12
inactive: SR leukemia 70.2% | OVCAR-8 ovarian 87.6% | OVCAR-5 ovarian 90.1% | OVCAR-4 ovarian 108% | SK-OV-3 ovarian 104% | IGROV1 ovarian 72.9% | NCI/ADR-RES ovarian 99.8% | T-47D breast 60.4% | MDA-MB-435 melanoma 106% | SW-620 colon 78.7% | MCF7 breast 38.9% | HCT-116 colon 78.7% | HCC-2998 colon 75.6% | KM12 colon 89%

COC(=O)c1ccc2[nH]c(O)c(C(=Nc3ccc(N(C)C(=O)CN4CCN(C)CC4)cc3)c3ccc(CCO)cc3)c2c1
inactive: OVCAR-8 ovarian 64.5% | OVCAR-5 ovarian 80.6% | OVCAR-4 ovarian 56.6% | SK-OV-3 ovarian 39.7% | IGROV1 ovarian 16.5% | HS 578T breast 23.9% | NCI/ADR-RES ovarian 104% | BT-549 breast 20.6% | MDA-MB-435 melanoma 60.8% | SW-620 colon 27.9% | MCF7 breast 26.3% | HCC-2998 colon 53.2% | KM12 colon 18.5%
active: SR leukemia 6.7% | HCT-116 colon 9.37%

CCCC(C)c1cc(Cc2cc(Cl)cc(Cl)c2O)c(O)c(Cc2cc(Cl)cc(Cl)c2O)c1 (stereo unspecified)
active: SR leukemia 5.98% | HS 578T breast 1.09% | NCI/ADR-RES ovarian 2.52% | T-47D breast 6.27% | BT-549 breast -14.9% | MDA-MB-435 melanoma 7.24% | MCF7 breast 4.88% | HCT-116 colon 4.58% | HCC-2998 colon 8.08% | KM12 colon 9.12%
inactive: OVCAR-8 ovarian 15% | OVCAR-4 ovarian 22% | SK-OV-3 ovarian 14.6% | IGROV1 ovarian 28.1% | OVCAR-3 ovarian 16.2% | SW-620 colon 12.9%

CCCCCCCCCCCCCCCCNC(=S)N/N=C/c1ccc(OC)cc1
inactive: SR leukemia 106% | OVCAR-8 ovarian 92.1% | OVCAR-5 ovarian 105% | OVCAR-4 ovarian 113% | SK-OV-3 ovarian 114% | OVCAR-3 ovarian 110% | HS 578T breast 107% | NCI/ADR-RES ovarian 101% | T-47D breast 103% | BT-549 breast 104% | MDA-MB-435 melanoma 107% | SW-620 colon 107% | MCF7 breast 102% | HCT-116 colon 89.6% | HCC-2998 colon 113% | KM12 colon 97.9%

CC(=O)Nc1ccc(S(=O)(=O)Cl)cc1
inactive: SR leukemia 86.8% | OVCAR-8 ovarian 113% | OVCAR-5 ovarian 109% | OVCAR-4 ovarian 110% | SK-OV-3 ovarian 106% | IGROV1 ovarian 116% | OVCAR-3 ovarian 112% | NCI/ADR-RES ovarian 116% | T-47D breast 101% | BT-549 breast 114% | MDA-MB-435 melanoma 115% | SW-620 colon 115% | MCF7 breast 96% | HCT-116 colon 111% | HCC-2998 colon 108% | KM12 colon 107%

CCCCS(=O)(=O)c1cc(Nc2ccc(O)c3c2C(=O)c2ccccc2C3=O)ccc1C
inactive: SR leukemia 58.6% | OVCAR-8 ovarian 86.6% | OVCAR-5 ovarian 78.5% | OVCAR-4 ovarian 78.9% | SK-OV-3 ovarian 87.8% | IGROV1 ovarian 81.8% | OVCAR-3 ovarian 46.4% | NCI/ADR-RES ovarian 82.2% | T-47D breast 75.6% | BT-549 breast 91.6% | SW-620 colon 103% | MCF7 breast 33.8% | HCT-116 colon 78.7% | HCC-2998 colon 67% | KM12 colon 73.4%
active: MDA-MB-435 melanoma -85.7%

COc1cc2c(c3c1c(=O)c1cccc(F)c1n3C)C=CC(C)(C)O2
inactive: SR leukemia 48.8% | OVCAR-8 ovarian 85.2% | OVCAR-4 ovarian 101% | SK-OV-3 ovarian 110% | IGROV1 ovarian 75.4% | OVCAR-3 ovarian 117% | HS 578T breast 101% | NCI/ADR-RES ovarian 83.9% | T-47D breast 89.2% | MDA-MB-435 melanoma 94.9% | SW-620 colon 113% | MCF7 breast 44.6% | HCT-116 colon 92.8% | HCC-2998 colon 101% | KM12 colon 76.6%

Nc1nc2c(c3ncncc13)C(c1cccc(C(F)(F)F)c1)Cc1ncncc1-2 (stereo unspecified)
active: MDA-MB-435 melanoma -24.7%
inactive: SR leukemia 32.9% | OVCAR-8 ovarian 57.6% | OVCAR-5 ovarian 77.4% | OVCAR-4 ovarian 39.8% | SK-OV-3 ovarian 32.9% | IGROV1 ovarian 54.4% | HS 578T breast 18.2% | NCI/ADR-RES ovarian 15.3% | T-47D breast 37.9% | BT-549 breast 30.1% | SW-620 colon 28.9% | MCF7 breast 19.2% | HCT-116 colon 18.5% | HCC-2998 colon 64.3% | KM12 colon 28.9%

c1ccc(Nc2ncc3c(n2)-c2cccn2CC3)cc1
inactive: SR leukemia 101% | OVCAR-8 ovarian 104% | OVCAR-5 ovarian 77.9% | OVCAR-4 ovarian 40.3% | SK-OV-3 ovarian 88.9% | IGROV1 ovarian 54.5% | OVCAR-3 ovarian 82.7% | HS 578T breast 91.6% | NCI/ADR-RES ovarian 98.7% | BT-549 breast 102% | MDA-MB-435 melanoma 105% | SW-620 colon 102% | MCF7 breast 13.4% | HCT-116 colon 92% | HCC-2998 colon 47.5% | KM12 colon 27.9%

CCCCN(CCCC)c1ccc(C(=O)O)cc1
inactive: RPMI-8226 leukemia 102% | OVCAR-8 ovarian 105% | OVCAR-5 ovarian 108% | OVCAR-4 ovarian 101% | SK-OV-3 ovarian 98.5% | IGROV1 ovarian 99.3% | OVCAR-3 ovarian 106% | HS 578T breast 109% | NCI/ADR-RES ovarian 106% | T-47D breast 94.7% | BT-549 breast 97% | MDA-MB-435 melanoma 102% | SW-620 colon 107% | MCF7 breast 98.6% | HCT-116 colon 97.3% | HCC-2998 colon 100%

NNC(=S)N1N=C(c2cc3ccccc3o2)CC1c1c[nH]c2ccccc12 (stereo unspecified)
inactive: SR leukemia 27.2% | OVCAR-8 ovarian 38.8% | OVCAR-5 ovarian 80.4% | OVCAR-4 ovarian 28.6% | SK-OV-3 ovarian 86.2% | IGROV1 ovarian 35.3% | OVCAR-3 ovarian 20% | NCI/ADR-RES ovarian 30.7% | T-47D breast 40.3% | BT-549 breast 32.2% | MDA-MB-435 melanoma 57.8% | SW-620 colon 43.8% | MCF7 breast 20.7% | HCT-116 colon 23.8% | HCC-2998 colon 52% | KM12 colon 37.4%

CC(Br)c1nc2ccccc2cc1C(N)=O (stereo unspecified)
inactive: SR leukemia 74.9% | OVCAR-8 ovarian 112% | OVCAR-5 ovarian 108% | OVCAR-4 ovarian 109% | SK-OV-3 ovarian 95.3% | IGROV1 ovarian 108% | OVCAR-3 ovarian 105% | NCI/ADR-RES ovarian 109% | BT-549 breast 112% | MDA-MB-435 melanoma 112% | SW-620 colon 110% | MCF7 breast 84.9% | HCT-116 colon 106% | HCC-2998 colon 102% | KM12 colon 105%

Cc1sc(NC(=O)c2ccc(C(C)(C)C)cc2)c(C(=O)O)c1C
inactive: SR leukemia 62.8% | OVCAR-8 ovarian 56.5% | OVCAR-5 ovarian 94% | SK-OV-3 ovarian 103% | IGROV1 ovarian 70.9% | OVCAR-3 ovarian 71.7% | NCI/ADR-RES ovarian 58.9% | T-47D breast 87.5% | BT-549 breast 88.8% | MDA-MB-435 melanoma 96.1% | SW-620 colon 60% | MCF7 breast 62.2% | HCT-116 colon 45.3% | HCC-2998 colon 71.2% | KM12 colon 28.8%

Clc1ccc(I)c2ccccc12
inactive: SR leukemia 102% | OVCAR-8 ovarian 102% | OVCAR-5 ovarian 107% | OVCAR-4 ovarian 107% | SK-OV-3 ovarian 103% | IGROV1 ovarian 107% | OVCAR-3 ovarian 108% | HS 578T breast 98.9% | NCI/ADR-RES ovarian 109% | BT-549 breast 94.6% | MDA-MB-435 melanoma 108% | SW-620 colon 107% | MCF7 breast 95.8% | HCT-116 colon 97.4% | HCC-2998 colon 107% | KM12 colon 110%

OCCN1CCCN(CCCN2c3ccccc3Sc3ccc(C(F)(F)F)cc32)CC1
active: MDA-MB-435 melanoma -29.2% | HCC-2998 colon -42.4%
inactive: RPMI-8226 leukemia 42.2% | OVCAR-8 ovarian 91% | OVCAR-5 ovarian 83.9% | OVCAR-4 ovarian 54.4% | SK-OV-3 ovarian 77.3% | IGROV1 ovarian 41.3% | OVCAR-3 ovarian 78.7% | HS 578T breast 29.1% | NCI/ADR-RES ovarian 73.5% | SW-620 colon 67.7% | MCF7 breast 39.2% | HCT-116 colon 29.2% | KM12 colon 54.7%

C/C=C(/C)C(=O)OC1C=C(CO)C(=O)C(OC(=O)C(C)(O)C(C)Cl)C1C(C)C (stereo unspecified)
inactive: OVCAR-4 ovarian 14.1% | SK-OV-3 ovarian 35.8% | HS 578T breast 30.7%
active: RPMI-8226 leukemia -33.5% | OVCAR-8 ovarian 3.78% | OVCAR-5 ovarian -43.2% | IGROV1 ovarian -29.7% | OVCAR-3 ovarian -41.4% | NCI/ADR-RES ovarian 9.46% | BT-549 breast -9.98% | SW-620 colon -45.7% | MCF7 breast 8.43% | HCT-116 colon -56.5% | HCC-2998 colon -76.3% | KM12 colon -45.1%
